# Nox1 inhibitor: human Nox1 inhibition; HT29 cells, luminol chemiluminescence ROS; inhibition, % at 6.7 µM; hit rate 0.81% among 16,000
# luminol inh ctr: quenches luminol chemiluminescence in Nox1 counter-screen. hit rate 0.4% among 16,000. AID 1823. inhibition, % at 6.7 µM. HRP/luminol/H2O2 chemiluminescence counterscreen; also: reference of the scale not given here
# NOTCH ag: agonists of NOTCH signaling | NOTCH signaling luciferase reporter cells, luminescence | activation, % at 2.5 µM | hit rate 0.4% among 15,000 | AID 434982; in the data active = activation above about 2.2%
# TLR4 MyD88 blk: TLR4-MyD88 interaction inhibition | O00206 | Cell-based TLR4-MyD88 binding inhibition assay | inhibition, % at 10 µM | hit rate 0.06% among 16,000 | AID 811; in the data active = inhibition above about 45%
# OPRK1 antag MB: OPRK1 (human) antagonism, Maybridge screen; OPRK1 cells, antagonist mode, fluorescence readout; inhibition, % at 9 µM; hit rate 0.4% among 16,000; AID 652031; in the data active = inhibition above about 50%
# PME-1 Maybridge: PME-1 (human) inhibition, Maybridge primary screen; recombinant PME-1, FP-Rh probe fluorescence polarization; AID 2291; inhibition, % at 9 µM; Q9Y570; hit rate 0.5% among 16,000; in the data active = inhibition above about 30%
# Target sequence (Q9Y570 whole entry, looked up): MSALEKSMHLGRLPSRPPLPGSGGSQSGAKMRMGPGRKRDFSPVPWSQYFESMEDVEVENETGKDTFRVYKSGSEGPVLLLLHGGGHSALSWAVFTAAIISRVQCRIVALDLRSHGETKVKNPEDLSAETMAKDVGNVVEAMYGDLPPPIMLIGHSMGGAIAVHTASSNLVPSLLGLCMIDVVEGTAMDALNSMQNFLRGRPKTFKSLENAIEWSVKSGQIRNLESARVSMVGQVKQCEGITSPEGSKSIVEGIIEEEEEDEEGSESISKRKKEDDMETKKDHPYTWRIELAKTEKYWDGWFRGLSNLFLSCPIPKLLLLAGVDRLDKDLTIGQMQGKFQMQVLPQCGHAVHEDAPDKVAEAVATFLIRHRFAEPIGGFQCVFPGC
# * marks the source's active call; other numbers are inactive results; . = not tested or not shown. Shown are actives, neighbours in structure and some others; about 2.3% of the full set was active somewhere. Rule as the data show it, unless noted: active = inhibition above about 75%; inactive = the rest.
SMILES,Nox1 inhibitor,luminol inh ctr,NOTCH ag,TLR4 MyD88 blk,OPRK1 antag MB,PME-1 Maybridge
Cc1cccc(Cl)c1NNC(=O)Nc1c([N+](=O)[O-])c(C)nn1C,-37,6,0,9,2,3
CCN(CC)c1ccc(N=C2C=CC(=O)c3ccccc32)c(C)c1,99*,-49,-1,2,-6,10
Nc1ccc(Nc2ccc(N)cc2S(=O)(=O)O)cc1,26,13,-1,1,0,44*
CCC(C)(C)C1CCc2c(sc(NC(=O)c3ccccc3C(=O)O)c2C#N)C1 (stereo not given),39,2,1,-27,30,33*
O=C(Oc1cccc2c1CCC2=O)c1ccccc1,-65,2,.,1,19,-2
CCCCCCSc1n[nH]c(=S)s1,15,96*,-1,0,4,6
CC(=O)Nc1cc2cc(NC(=O)c3c(-c4c(F)cccc4Cl)noc3C)ccc2oc1=O,-44,1,0,-12,3,4
O=c1[nH]nc(N2CCSCC2)[nH]1,89*,-5,1,16,6,3
O=[N+]([O-])c1ccc(-c2ccc(/C=N/NC(=S)NCC3CCCO3)o2)cc1 (stereo not given),-3,14,0,50*,31,0
Cc1csc(SCC(=O)NNS(=O)(=O)c2cc(C(F)(F)F)cc(C(F)(F)F)c2)n1,-38,2,-1,-2,-3,-3
Cc1cccc2c(O)c(N=Nc3ccccc3)c(=O)oc12,-30,-3,0,3,12,19
O=C(NCc1cccnc1)Nc1cc(Cl)sc1Cl,-40,2,0,0,-17,5
S=C(NCC1CCCO1)N/N=C/c1ccc(Cl)cc1 (stereo not given),-12,13,-1,-4,-19,-1
COc1cccc(NC(=S)NNc2ccc([N+](=O)[O-])cc2)c1,98*,11,-1,-17,16,4
CC(=O)CS(=O)(=O)c1ccc(Cl)cc1,24,-2,0,2,1,4
Cc1cn(CCC(=O)NCc2ccc3c(c2)OCO3)c2ccccc12,-40,-1,3.5*,-3,-27,3
COc1ccc(-c2nc(N(C)c3ccccc3)[nH]c(=O)c2C#N)cc1,-18,-1,3.5*,-1,4,0
CC(C)(C)OC(=O)NCc1n[nH]c(=S)n1-c1ccccc1,19,97*,0,9,8,1
O=C1NC(=S)S/C1=C\c1cc([N+](=O)[O-])ccc1Sc1ccc(C(F)(F)F)cn1,20,2,0,0,12,-3
CNC(=S)NNC(=O)c1c(C)nc2cc(C)ccn12,97*,24,0,-6,11,5
O=S(=O)(c1ccccc1OC(F)(F)F)N1CCN(c2c(Cl)cncc2Cl)CC1,11,-6,0,-2,6,14
OC(CN1CCN(Cc2c(F)cccc2Cl)CC1)Cn1ccc2ccccc21 (stereo not given),16,-7,2.7*,-7,2,6
Cc1ccc(S(=O)(=O)NC(=O)Oc2ccc(-c3csnn3)cc2)cc1,-132,103*,0,11,1,0
COc1ccccc1C1CCN(Cc2ccc3c(c2)CCC(C)(C)O3)CC1,-44,2,0,-2,75*,3
O=C(NCCSCc1ccc(Cl)cc1)c1ccco1,-69,-2,-1,-1,15,6
SMILES,Nox1 inhibitor,luminol inh ctr,NOTCH ag,TLR4 MyD88 blk,OPRK1 antag MB,PME-1 Maybridge
NC(=O)NCc1ccccn1,-27,5,-1,0,-15,-2
Nc1ccc(Oc2cc(C(F)(F)F)ccc2Cl)cc1F,-26,2,0,-6,1,-2
S=c1[nH]c(=S)c2ccccc2[nH]1,-68,77*,0,0,0,1
C=CCNC(=S)NNC(=O)c1oc2nc(-c3ccc(Cl)cc3)cc(-c3ccccc3)c2c1N,4,2,-1,-6,66*,-4
NC(=S)c1ccc(C2SCCS2)cc1,-10,0,-1,-1,-6,-1
Cc1cc(C(=O)Nc2ccccc2)no1,-3,3,1,0,-14,-3
N#Cc1cccnc1NNC(=O)COCC(=O)O,6,5,-1,3,83*,-63
Cc1cn(CCC(=O)NC2Cc3ccccc3C2)c2ccccc12,-41,1,-1,1,-33,7
O=C1c2ccccc2C(=O)c2c(O)ccc(O)c21,54,8,0,1,7,40*
